{"source": "PubChem BioAssay"}
{"tested_on": "not listed separately", "experiment": "binders of probe aFGF10 on microarray, primary screen, stem cell growth factor project, biochemical, small-molecule microarray, fluorescence 635/667 (AID 1071);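 also: score merges 667 nm spot intensity and signal to noise from triplicate slides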", "settings": "higher = more signal"}
{"smiles": "O=C1C[C@@H](O)[C@@H](O)[C@@H]2[C@@H]3C(=O)N(Cc4ccccc4)C(=O)[C@@H]3CC[C@@H]12", "composite z-score": 0.286}
{"smiles": "CCN1C(=O)[C@H]2[C@H]3[C@H](O)[C@H](O)CC(=NOCC(C)C)[C@@H]3CC[C@H]2C1=O", "composite z-score": 0.361}
{"smiles": "COC(=O)CC=C[C@@H](C)[C@@H](C=NOC[C@H]1O[C@H](c2ccccc2)C=C[C@@H]1Oc1ccc(OC)cc1)OC", "composite z-score": 0.304}
{"smiles": "CC(CCN1CCc2nc(-c3ccccc3)c(-c3ccccc3)cc2C1)=NOC[C@@H](O)[C@H]1O[C@@H]2OC(C)(C)O[C@@H]2[C@H]1O", "composite z-score": 0.455}
{"smiles": "O=C(NN=C1C[C@@H](O)[C@@H](O)[C@@H]2[C@@H]3C(=O)N(C4CCCCC4)C(=O)[C@@H]3CC[C@@H]12)OCc1ccccc1", "composite z-score": 0.0505}
{"smiles": "COc1ccc(O[C@H]2C=C[C@@H](c3ccccc3)O[C@@H]2CON=C(C)CCC(=O)OC[C@H]2O[C@H](c3ccccc3)C=C[C@@H]2Oc2ccc(OC)cc2)cc1", "composite z-score": 0.0207}
{"target": "Neurogenic locus notch homolog protein 2 (Homo sapiens) (UniProt Q04721)", "sequence (Q04721 whole entry, looked up)": "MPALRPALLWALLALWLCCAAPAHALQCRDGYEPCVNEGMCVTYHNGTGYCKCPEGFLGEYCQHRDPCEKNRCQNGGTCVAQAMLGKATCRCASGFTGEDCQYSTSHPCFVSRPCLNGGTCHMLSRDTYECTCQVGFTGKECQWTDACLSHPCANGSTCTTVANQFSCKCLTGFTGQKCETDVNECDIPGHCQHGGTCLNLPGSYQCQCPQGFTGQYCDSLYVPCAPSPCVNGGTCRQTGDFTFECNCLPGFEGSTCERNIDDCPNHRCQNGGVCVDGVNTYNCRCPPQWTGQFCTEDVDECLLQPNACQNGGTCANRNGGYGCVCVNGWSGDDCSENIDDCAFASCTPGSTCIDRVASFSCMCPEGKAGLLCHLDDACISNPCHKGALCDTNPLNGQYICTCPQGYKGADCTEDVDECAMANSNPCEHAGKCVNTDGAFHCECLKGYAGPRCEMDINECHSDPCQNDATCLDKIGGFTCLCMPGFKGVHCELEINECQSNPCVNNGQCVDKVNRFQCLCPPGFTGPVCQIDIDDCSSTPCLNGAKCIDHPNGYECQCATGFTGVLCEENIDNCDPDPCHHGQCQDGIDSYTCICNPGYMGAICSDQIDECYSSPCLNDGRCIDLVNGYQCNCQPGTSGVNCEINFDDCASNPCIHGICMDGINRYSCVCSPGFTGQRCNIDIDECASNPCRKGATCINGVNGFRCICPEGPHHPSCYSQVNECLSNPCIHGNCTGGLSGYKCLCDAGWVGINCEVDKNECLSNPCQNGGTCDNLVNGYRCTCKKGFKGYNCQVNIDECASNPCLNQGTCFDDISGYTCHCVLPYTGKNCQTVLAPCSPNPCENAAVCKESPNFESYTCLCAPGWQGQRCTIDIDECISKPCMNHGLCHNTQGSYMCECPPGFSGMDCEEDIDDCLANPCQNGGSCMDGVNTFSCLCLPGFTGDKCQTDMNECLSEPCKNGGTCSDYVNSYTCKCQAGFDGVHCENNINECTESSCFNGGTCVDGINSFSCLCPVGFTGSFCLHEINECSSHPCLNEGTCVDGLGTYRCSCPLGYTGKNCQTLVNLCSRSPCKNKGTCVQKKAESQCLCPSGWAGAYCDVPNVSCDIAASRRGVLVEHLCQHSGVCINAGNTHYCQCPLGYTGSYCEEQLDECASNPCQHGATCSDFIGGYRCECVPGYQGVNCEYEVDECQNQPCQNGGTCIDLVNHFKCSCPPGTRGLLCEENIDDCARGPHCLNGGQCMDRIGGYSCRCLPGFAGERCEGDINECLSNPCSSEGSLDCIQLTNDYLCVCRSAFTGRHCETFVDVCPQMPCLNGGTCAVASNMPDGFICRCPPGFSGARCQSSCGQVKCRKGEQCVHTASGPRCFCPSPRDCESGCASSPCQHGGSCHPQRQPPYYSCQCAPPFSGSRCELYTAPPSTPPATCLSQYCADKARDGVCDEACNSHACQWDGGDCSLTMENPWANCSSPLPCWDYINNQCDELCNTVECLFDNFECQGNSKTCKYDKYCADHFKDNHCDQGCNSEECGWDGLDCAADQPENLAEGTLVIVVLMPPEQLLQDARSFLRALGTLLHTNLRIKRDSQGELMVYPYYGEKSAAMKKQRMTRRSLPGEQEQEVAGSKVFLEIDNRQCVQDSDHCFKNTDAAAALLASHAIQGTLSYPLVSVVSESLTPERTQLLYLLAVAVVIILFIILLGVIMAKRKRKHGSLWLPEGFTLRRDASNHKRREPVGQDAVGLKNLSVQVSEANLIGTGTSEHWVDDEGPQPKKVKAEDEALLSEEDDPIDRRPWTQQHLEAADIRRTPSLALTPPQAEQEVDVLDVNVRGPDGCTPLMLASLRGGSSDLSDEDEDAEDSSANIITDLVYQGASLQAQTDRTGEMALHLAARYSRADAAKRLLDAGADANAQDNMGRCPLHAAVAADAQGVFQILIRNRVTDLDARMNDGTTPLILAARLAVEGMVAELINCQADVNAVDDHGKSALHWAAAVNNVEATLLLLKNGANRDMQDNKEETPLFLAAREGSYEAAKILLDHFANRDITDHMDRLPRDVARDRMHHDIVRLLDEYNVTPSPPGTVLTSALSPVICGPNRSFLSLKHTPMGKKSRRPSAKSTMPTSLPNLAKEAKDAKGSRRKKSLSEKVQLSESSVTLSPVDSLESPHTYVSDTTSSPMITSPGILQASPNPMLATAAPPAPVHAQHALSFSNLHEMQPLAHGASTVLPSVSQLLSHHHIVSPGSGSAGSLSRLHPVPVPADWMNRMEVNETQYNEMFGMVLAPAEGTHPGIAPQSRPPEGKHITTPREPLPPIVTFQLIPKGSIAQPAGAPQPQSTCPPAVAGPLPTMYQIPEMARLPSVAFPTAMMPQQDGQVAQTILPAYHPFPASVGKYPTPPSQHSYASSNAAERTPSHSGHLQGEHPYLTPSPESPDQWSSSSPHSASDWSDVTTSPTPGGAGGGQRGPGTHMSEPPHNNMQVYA", "experiment": "Notch2 binders on small-molecule microarrays, primary screen, biochemical, small-molecule microarray, 635 nm fluorescence, stem cell growth factors (AID 1073)", "settings": "Notch2 binding, higher = more signal"}
{"smiles": "CCOC(=O)NN=C1C[C@@H](O)[C@@H](O)[C@@H]2[C@@H]3C(=O)N([C@@H](C)c4ccccc4)C(=O)[C@@H]3CC[C@@H]12", "composite z-score": 0.601}
{"smiles": "COC(=O)[C@@H]1CC[C@H](C)[C@@H](c2ccc(C)cc2)N1C(=O)c1ccc(C=NO[C@@H](C)c2cn([C@H](CO)Cc3ccccc3)nn2)cc1", "composite z-score": 1.11}
{"smiles": "O=C1CCCC=C1C(O)CCOC(c1ccccc1)(c1ccccc1)c1ccccc1", "note": "(stereo not given)", "composite z-score": -0.0617}
{"smiles": "COC(=O)CC=C[C@@H](C)[C@@H]1C=C[C@H](O)[C@@H](CO)O1", "composite z-score": 0.432}
{"smiles": "C[C@@H](ON=C1[C@H]2CCn3c(=O)n(-c4ccccc4)c(=O)n3[C@H]2[C@H](O)[C@@H]2O[C@H]12)c1cn([C@@H]2COC[C@H]2O)nn1", "composite z-score": 0.213}
{"smiles": "CO[C@@H]1COC(=O)[C@H](CCSC)NC(=O)CC=C[C@@H](C)COC(=O)CCC[C@H]1C", "composite z-score": -0.559}
{"smiles": "COc1cccc([C@@H]2Oc3ccc(OC)cc3C(=O)[C@H]2O)c1", "composite z-score": 0.5}
{"smiles": "C=CC1=C[C@H](O)[C@@H]2O[C@@H]2C12OCCCO2", "composite z-score": 0.0754}
{"smiles": "CCOC(=O)NN=C1C[C@@H](O)[C@@H](O)[C@@H]2[C@@H]3C(=O)N(Cc4ccccc4)C(=O)[C@@H]3CC[C@H]12", "composite z-score": 0.287}
{"smiles": "COC(=O)[C@@H]1CC[C@H](C)[C@@H](c2ccc(C)cc2)N1C(=O)c1ccc(C=NO[C@H](C)c2cn([C@H](CO)Cc3ccccc3)nn2)cc1", "composite z-score": 0.672}
{"smiles": "COc1cc(O)c(C(=O)C=Cc2ccc3c(c2)OCO3)c(OC)c1", "composite z-score": -0.877}
{"smiles": "CCOC(=O)[C@H](CC(C)C)NC(=O)CCC1CC(OC(=O)NCc2cccc3ccccc23)CC2(CCCC(COC(=O)NCC3CCCCC3)O2)O1", "note": "(stereo not given in full)", "composite z-score": 0.763}
{"smiles": "Cc1cc2c(c(=O)o1)[C@@H](O)[C@H]1O[C@H]1C2=O", "composite z-score": 0.378}
{"smiles": "Cc1ccc(S(=O)(=O)NC(CCc2ccccc2)CC(=O)C(C)(C)C)cc1", "note": "(stereo not given)", "composite z-score": 0.747}
{"smiles": "C[C@@H](c1ccccc1)N1C(=O)[C@H]2[C@H]3[C@H](O)[C@H](O)CC(=NO[C@@H]4O[C@H](CO)[C@@H](O)[C@H](O)[C@H]4O)[C@@H]3CC[C@H]2C1=O", "composite z-score": 0.641}
{"smiles": "CCN1C(=O)[C@@H]2[C@H]3C(=CC[C@@H]2C1=O)C1(OCCCO1)[C@H]1O[C@H]1[C@H]3O", "composite z-score": 1.17}
{"smiles": "CCOC(=O)[C@H](CC(C)C)NC(=O)CCC1CC(OC(=O)NCc2cccc3ccccc23)CC2(CCCC(COC(=O)NCCCN3CCCC3=O)O2)O1", "note": "(stereo not given in full)", "composite z-score": 0.755}
{"smiles": "CC(=O)OC[C@H]1OC(ON=CC[C@@H]2C=C[C@H](OC(C)=O)[C@@H](COC(C)=O)O2)[C@H](OC(C)=O)[C@@H](OC(C)=O)[C@@H]1OC(C)=O", "note": "(stereo not given in full)", "composite z-score": 0.94}
{"smiles": "COc1ccc(O[C@@H]2[C@H](O)CO[C@@H]2C=Cc2ccccc2)cc1", "composite z-score": -0.0587}
{"smiles": "O=C1[C@H]2[C@H]3[C@H](O)[C@H](O)CC(=NOC[C@@H](O)COCc4ccco4)[C@H]3CC[C@H]2C(=O)N1C[C@@H]1CCCO1", "composite z-score": 0.256}
{"smiles": "CC(C)=CCCC(C)=CCON=C1C[C@@H](O)[C@@H](O)[C@@H]2[C@@H]3C(=O)N(C(C)(C)C)C(=O)[C@@H]3CC[C@@H]12", "composite z-score": 0.0729}
{"smiles": "C#CCCCON=C1C[C@@H](O)[C@@H](O)[C@@H]2[C@@H]3C(=O)N(CCC(=O)OCC)C(=O)[C@@H]3CC[C@H]12", "composite z-score": 0.872}
{"smiles": "C[C@H]1CC[C@H]2C(=O)O[C@H](COc3ccc(C(C)(C)C)cc3)CN2[C@@H]1c1ccc(Br)cc1", "composite z-score": -0.0332}
{"smiles": "CC(C)=CCCC(C)=CCON=C1C[C@@H](O)[C@@H](O)[C@@H]2[C@@H]3C(=O)N(c4cccc(Oc5ccccc5)c4)C(=O)[C@@H]3CC[C@@H]12", "composite z-score": 0.521}
